# CDC25B-CDK2 inh – human CDC25B-CDK2/CyclinA binding inhibition | z-score (concentration not given with the values) | HTRF CDC25B-CDK2/CyclinA binding, anti-His/anti-Flag; active compounds read high | actives 0.72% (n = 94,000); in the data active means z-score above about 3.2
# TAR Tat displ – HIV-1 TAR-Tat binding disruption; z-score (no concentration beside the values); HIV-1 TAR RNA, Tat peptide displacement FRET; active compounds read high; actives 0.6% (n = 100,000); active means z-score of 3 or more in at least 2 runs
# Starred values were filed as active, the others as inactive; nt = no result shown. Sampled rows, rich in hits. Any-hit rate of the full collection: about 0.93%.
SMILES,CDC25B-CDK2 inh,TAR Tat displ
Cc1[nH]c2ccc(-c3nnc(SC(C)C(=O)Nc4ccc5c(c4)OCCO5)o3)cc2c1C (stereo unspecified),0.43,-2.13
Cc1ccccc1/C=C/c1nn2c(-c3ccoc3C)nnc2s1,-1.16,0.29
COc1ccc(C2C3=C(Nc4nc(N)[nH]c(=O)c42)c2ccccc2C3=O)cc1 (stereo unspecified),13.8*,3.7*
O=C(O[C@@H]1Cc2c(O)cc(O)cc2O[C@@H]1c1cc(=O)c(O)c2c(O)c(O)cc([C@H]3Oc4cc(O)cc(O)c4C[C@H]3O)c2c1)c1cc(O)c(O)c(O)c1,nt,30.4*
CCSc1ncc2c(=O)n(CC(=O)NC3CCCC3)cnc2n1,nt,0.72
CCOC(=O)C(C)c1nc2ccccc2[nH]c1=O (stereo unspecified),-0.92,nt
CCOc1cc(C2CC(=O)N3CN(C4CCCCC4)CSC3=C2C#N)ccc1O (stereo unspecified),3.38*,0.91
O=c1cc(CSc2nc3ccccc3[nH]2)nc2sc(-c3ccco3)nn12,-0.16,14.9*
O=C(c1cccs1)n1nc(-c2ccco2)nc1NCc1ccc(Br)cc1,-4.92,1.75
CC(C)OC(=O)c1ccc2[nH]c3c(c2c1)CCCC3,18.3*,-1.48
COc1ccc(O)c(-c2nc3c(c(=O)[nH]2)Cc2c(CO)cnc(C)c2O3)c1,2.02,10.8*
O=c1c2cc3c(cc2nc2sc(Nc4cccc(Cl)c4)nn12)OCO3,-0.16,0.98
Cn1c(C(=O)N2CCN(C(=O)c3ccco3)CC2)cc2c(=O)n(C)c3ccccc3c21,-1.73,1.1
CCc1nn2c(=O)cc(COc3ccc(C)c(C)c3)nc2s1,-1.48,0.78
Cn1c(C(=O)N2CCN(C(=O)c3ccco3)CC2)cc2c(=O)[nH]c3ccccc3c21,18.3*,0.35
CCc1c(C)nc2nncn2c1NCc1ccco1,-1.67,1.72
Cc1cc(C)c2nc(C)cc(Nc3ccc(N(C)C)cc3)c2c1,-2.83,3.65
CN(CC1COc2ccccc2O1)C(=O)Cn1c(=O)oc2ccccc21 (stereo unspecified),nt,0.97
Oc1ccc2ncccc2c1C(Nc1ccccn1)c1ccc(Cl)cc1 (stereo unspecified),2.58,2.14
CCc1nnc2sc(/C=C/c3ccco3)nn12,-1.14,8.4*
COc1cccc(C2CC(=O)N3CN(C4CCCC4)CSC3=C2C#N)c1 (stereo unspecified),5.72*,1.98
CCN(CC)c1ccc(NS(=O)(=O)c2cc3[nH]c(=O)c(=O)[nH]c3cc2C)c(C)c1,nt,13.7*
Cc1ccc(S(=O)(=O)c2nnn3c2nc(NCc2cccs2)c2ccccc23)cc1,-5.7,0.71
COc1ccc(O)c(C2Nc3ccccc3-n3c(-c4ccccc4)c4c(=O)n(C)c(=O)n(C)c4c32)c1 (stereo unspecified),-0.2,1.73
O=C(Cc1cccs1)Nc1c(C(=O)N2CCN(c3ccccc3F)CC2)oc2ccccc12,nt,-3.43
SMILES,CDC25B-CDK2 inh,TAR Tat displ
O=C(Nc1ccc2oc(-c3cccc(F)c3)nc2c1)c1ccc([N+](=O)[O-])o1,2.52,22.3*
O=C1CC(C(=O)Nc2ccc3c(c2)OCO3)n2ncnc2N1 (stereo unspecified),0.99,-2.09
Clc1cccc2c(N3CCCC3)cnnc12,nt,1.33
COC(=O)c1c(-c2cccs2)csc1NC(=O)C1CC1,-0.38,-1.26
COc1ccc(CCn2c(C)c3c(C)nn4cc(C)cc4c3c2C)cc1OC,3.53,15*
N#Cc1c(SCC(=O)Nc2cccc(F)c2)nc2c(c1-c1ccco1)CCCC2,-1.72,nt
O=c1cc(CSc2ccc(Cl)cc2)nc2sc(-c3ccco3)nn12,-2.17,1.61
O=c1c(NCCc2ccc(Cl)cc2)c(-c2ccc(Cl)cc2)c1=O,nt,-1.58
CCc1ccc(S(=O)(=O)Nc2cc(-c3c(O)ccc4ccccc34)c(O)c3ccccc23)cc1,0.58,nt
COc1ccc(Cc2nnc3sc(/C=C/c4ccco4)nn23)cc1,2.15,8.35*
COc1ccccc1Nc1nc(-c2c(C)nc3ccccn23)cs1,-1.83,2.5
CC(C)n1cnc2nc(CSc3ccc(NC(=O)c4cccs4)cc3)cc(=O)n21,-2.09,-0.91
COc1ccccc1-c1cc(C(F)(F)F)n2ncc(C(=O)OCC3CCCO3)c2n1 (stereo unspecified),-0.79,2.84
CCCc1ccc(-c2ccc(C(N)=O)cc2)cc1,-1.08,nt
O=C1CC(c2ccccc2Cl)C2=C(CC(c3ccccc3Cl)CC2=O)N1 (stereo unspecified),3.05,15.1*
Cc1c(Br)sc(Br)c1-c1ccccc1,-1.15,nt
Cc1ccc(Cl)c2c1NC(=O)C2(O)CC(=O)c1ccc(F)cc1 (stereo unspecified),-1.58,0.59
COc1cccc(Nc2cc(N3CCN(C)CC3)c3noc4c3c2C(=O)c2ccccc2-4)c1,10.9*,0.5
O=C1c2ccccc2C(Nc2cccnc2)N1c1ccccn1 (stereo unspecified),9.87*,-0.14
Oc1ccc([C@H]2Oc3cc(O)cc(O)c3C[C@H]2O)cc1,nt,-0.59
Cc1ccc(Cl)cc1NS(=O)(=O)c1cc(-c2onc(C)c2C)ccc1C,nt,1.85
Cc1ccc(S(=O)(=O)NCCc2csc3nc(-c4ccccc4C)nn23)s1,nt,-0.14
COc1cc(C2C3=C(Nc4nc(N)[nH]c(=O)c42)c2ccccc2C3=O)ccc1O (stereo unspecified),2.72,5.64*
O=C(c1cccc(Cl)c1)N1CCN(c2ccc3nncn3n2)CC1,-2.16,0.83
CCOc1ccc(-n2c(C)c(C)c3c2ncn2nc(-c4cccs4)nc32)cc1,-2.44,0.42
SMILES,CDC25B-CDK2 inh,TAR Tat displ
CN1C(C(=O)NCc2cccs2)=CC(c2ccco2)=NS1(=O)=O,-1.56,1.27
O=C(O)c1cc(=O)c2ccccc2[nH]1,-0.32,0.48
CC(C)N1C(=O)C(O)(CC(=O)c2ccccc2)c2ccccc21 (stereo unspecified),0.13,0.83
COc1ccc(N2CSC3=C(C#N)C(c4cccc(Br)c4)CC(=O)N3C2)c(OC)c1 (stereo unspecified),1.77,0.31
CCN(CC)c1ccc(NS(=O)(=O)c2ccc(-c3ccc(=O)[nH]n3)o2)c(C)c1,nt,-3.26
Brc1ccc(C(c2c[nH]c3ccccc23)c2c[nH]c3ccccc23)s1,16.2*,nt
Cc1ccc(N2CC(O)=C(c3nc4ccc(C)cc4[nH]3)C2=N)c(C)c1,-1.14,1.06
CCCn1c(=O)c2sccc2n2c(CCCC(=O)NC3CCCC3)nnc12,nt,-1.37
Cc1cccc(Nc2nc(-c3ccc(O)c(O)c3)cs2)n1,-0.54,15.6*
O=c1ccc(-c2ccc(S(=O)(=O)N3CCN(c4ccc(F)cc4)CC3)s2)n[nH]1,nt,1.38
O=C(NCCc1cccs1)c1cc(-c2ccccn2)nc2ccccc12,nt,-2.42
CCCSc1nnc(NC(=O)Cc2coc3c(C)c(C)ccc23)s1,-0.88,1.72
CCN(CCCNS(=O)(=O)c1ccc2c(c1)oc(=O)n2C)c1ccccc1,-0.48,nt
Cc1cc(O)c2c(c1)Cc1cccc(O)c1C2=O,nt,7.7*
COc1ccc(NC(=O)Nc2nnc(COc3ccccc3F)s2)cc1,4.65*,1.2
CCN(CC)S(=O)(=O)c1ccc2c(c1)CC(C(=O)N1CCOCC1)N2C(C)=O (stereo unspecified),nt,1.71
CCCCC1(C)OC(=O)C(=Cc2cc3c(cc2[N+](=O)[O-])OCO3)C(=O)O1 (stereo unspecified),20*,nt

# Bioassay records from PubChem BioAssay.
